Hit rate of the full screen: of about 4,500 compounds, about 200 (4.4%) were called active.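 Rule for the calls: active = cell survival measured by absorbance rises more than 2.5-fold over infected cells without compound; inactive = the rest.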 The full list was thinned out, with actives kept by preference.
test: survival after telomere uncapping, modulators, primary screen, cell-based (AID 1259312); details: HCT116 + Ad-hTR-mut, MTT, 5 d; at 10 µM, active compounds read high;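 note: virus expresses mutant telomerase RNA that uncaps telomeres and kills cells; compound added 2 days after infection so exposure lasts 3 days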

Structure (SMILES)	fold change
O=C1NC(=O)/C(=C/c2ccc(-c3ccc(Br)c(Cl)c3)o2)N1	-1.16 (inactive)
O=[N+]([O-])c1cccc(S(=O)(=O)N2CCCC2)c1	3.3 (active)
O=C(O)CCC(=O)Nc1nccs1	-1.01 (inactive)
N=C(N)SCc1ccc(Cl)cc1Cl	-1.36 (inactive)
COc1ccc2c(c1)-c1c(ssc1=S)C(C)(C)N2	3.31 (active)
O=S(=O)(NCCCl)c1ccccc1	-1.04 (inactive)
COc1ccc(S(=O)(=O)N2CCCc3ccccc32)cc1	-1.9 (inactive)
c1ccc(CCn2c(CSc3nc4ccccc4o3)nc3ccccc32)cc1	-1.06 (inactive)
N#CCC(c1ccccc1)C(C#N)c1ccc(Br)cc1 (centres undefined)	-1.3 (inactive)
CCCN(CCC)C(=O)C(=O)N(CCC)CCC	-1.09 (inactive)
Brc1ccc2nc(SCCOc3ccccc3)[nH]c2c1	-1.46 (inactive)
Cc1cc(C)c(CCl)c(C)c1/C=N/O	1.02 (inactive)
Oc1c(Br)cc(Br)cc1C=Nc1ccc(Cl)c(Cl)c1	inactive
Cc1nnc(SCC(=O)Nc2sc3c(c2C#N)CCC3)s1	-1.54 (inactive)
O=C1CC(c2ccccc2)CC2=C1C(c1ccc(OC(F)(F)F)cc1)Nc1ccccc1N2 (centres undefined)	-1.06 (inactive)
C=CCn1c(COc2ccccc2)n[nH]c1=S	1.52 (inactive)
Clc1ccc(-c2nnc(SCc3nc(-c4ccccc4)no3)o2)cc1	-1.07 (inactive)
CCCCc1ccc(C2C3=C(CC(C)(C)CC3=O)OC3=C2C(=O)CC(C)(C)C3)s1	-1.42 (inactive)
CCNCCNc1ccc([N+](=O)[O-])cc1Cl	1.86 (inactive)
O=C(O)C1CC(=O)N(CC2CCCO2)C1 (centres undefined)	-1.58 (inactive)
O=S(=O)(Nc1ccc(S(=O)(=O)Nc2ccc(F)cc2)cc1)c1ccccc1	-1.01 (inactive)
CCSc1ccc(Sc2ccc(SCC)s2)s1	-1.05 (inactive)

Structure (SMILES)	fold change
COc1cc(CSC(=N)N)c([N+](=O)[O-])cc1OC	-1.68 (inactive)
CN1CC=C2C(C#N)=C(N)C(C#N)(C#N)C(c3ccc(F)cc3)[C@H]2C1 (some centres undefined)	-37.3 (inactive)
COc1cc(C2C(C#N)=C(N)Nc3oc(C)nc32)cc(OC)c1OC (centres undefined)	2.2 (inactive)
COc1ccc(C2C3=C(Nc4ncnn42)c2ccccc2CC3)cc1OC (centres undefined)	inactive
Cc1ccc(-c2nn(CN3CCC(c4ccccc4)C3)c(=S)n2-c2ccccc2)cc1 (centres undefined)	-1.2 (inactive)
S=C(Nc1ccccc1)N1CCOCC1	3.11 (active)
N#CC1(C#N)C(c2c(F)cccc2Cl)[C@@H](C(=O)c2ccc(F)cc2)N2c3ccccc3C=C[C@@H]21 (some centres undefined)	3.43 (active)
c1ccc(CC2COC(C3=N[C@@H](Cc4ccccc4)CO3)=N2)cc1 (some centres undefined)	1.27 (inactive)
Cc1cccc(-c2cc(=O)c3cc(Br)ccc3o2)c1	1.11 (inactive)
C=CCOC(=O)c1sc(NC(=O)c2cccs2)nc1C	-1.68 (inactive)
O=c1[nH]c2ccc(N=Cc3ccc4c(c3)OCO4)cc2[nH]1	2.71 (active)
N#CC1=C(N)Oc2[nH]c(=O)[nH]c(=O)c2C1c1cccnc1 (centres undefined)	1.23 (inactive)
S=C(NNC(=S)Nc1ccccc1)Nc1ccccc1	4.1 (active)
Cc1nc2ccccc2nc1C=O	-2.07 (inactive)
COC(=O)c1ccc(=O)oc1	-1.06 (inactive)
O=C(CC1NC(=O)N(C2CCCCC2)C1=O)NCC12CC3CC(CC(C3)C1)C2 (centres undefined)	-1.28 (inactive)
O=C(O)CCn1cnnn1	-1.36 (inactive)
COc1cc(NS(=O)(=O)c2ccc(N)cc2)nc(OC)n1	3.06 (active)
O=C(Nc1sc2c(c1C(=O)Nc1ccc(Br)cc1)CCC2)c1cccs1	1.12 (inactive)
O=C(NCCOC1=NS(=O)(=O)c2ccccc21)C(=O)Nc1ccccc1	1.05 (inactive)
O=S(=O)(Oc1ccc(N=Cc2cccs2)cc1)c1ccc(Cl)cc1	2.24 (inactive)
Nc1nonc1C(=O)O	-1.12 (inactive)

Structure (SMILES)	fold change
O=C1Oc2ccccc2C2Oc3c(c(=O)oc4ccccc34)C3(C(=O)Nc4ccccc43)C12 (centres undefined)	-1.57 (inactive)
COc1ccc(OC)c(/C=C/c2[nH]c(=O)[nH]c(=O)c2[N+](=O)[O-])c1	1.29 (inactive)
COc1ccc(NC(=O)Nc2cccc(Cl)c2)cc1	1.1 (inactive)
Cc1cc(C)c(O)c(C(CC(C)C)c2cc(C)cc(C)c2O)c1	-4.02 (inactive)
C=CCN(CC=C)C(=O)C1c2ccccc2Oc2ccccc21	-1.36 (inactive)
N#CC1=C(N)OC2=C(C(=O)CCC2)C1c1cc(F)ccc1F (centres undefined)	2.83 (active)
O=C1C=CC(=C(c2ccc(O)c(O)c2)c2ccccc2S(=O)(=O)O)C=C1O	1.05 (inactive)
Clc1nc2ccccc2cc1C=Nc1ccc(Br)cc1	3.97 (active)
COC1OC2COC(c3ccccc3)OC2C(O)C1OS(=O)(=O)c1ccc(C)cc1 (centres undefined)	2.36 (inactive)
CN(C)c1ccc(C=Nc2ccc3[nH]c(=O)[nH]c3c2)cc1[N+](=O)[O-]	-1.64 (inactive)
CC(=O)c1c(C)nc(-c2cccs2)n1O	-1.92 (inactive)
CCCCCCCN=C(C)c1c(C(F)(F)F)[nH]n(-c2nc3ccccc3s2)c1=O	active
COC(=O)/C(C#N)=C\c1ccc(C)o1	-2.41 (inactive)
CCOc1ccc2c(c1)-c1c(sn(-c3ccc(OC)cc3)c1=S)C(C)(C)N2	-1.06 (inactive)
C1=CN(c2ccccc2)C(C=NCc2ccccc2)=CS1	3.25 (active)
CSc1nc(-c2ccc([N+](=O)[O-])cc2)nn1C	-3.83 (inactive)
O=C(Nc1ccccc1)Nc1snnc1C(=O)O	4.77 (active)
O=C(NCCOC(=O)Nc1ccc(Cl)c(Cl)c1)Nc1ccc(Cl)c(Cl)c1	-1.04 (inactive)
N#Cc1c(N)nc2c(c1-c1cccnc1)CCCCC2	-6.99 (inactive)
c1ccc2cc3[nH]c(CN4CCOCC4)nc3cc2c1	1.25 (inactive)
O=[N+]([O-])c1cc(Br)cc(C=NCCCCCCN=Cc2cc(Br)cc([N+](=O)[O-])c2O)c1O	inactive
[O-][n+]1onc(C(c2ccccc2)c2ccccc2)c1C(c1ccccc1)c1ccccc1	-1.76 (inactive)

Structure (SMILES)	fold change
O=c1[nH]n2cc(-c3n[nH]c(-c4cnc5c(Br)c(=O)[nH]n5c4)c3[N+](=O)[O-])cnc2c1Br	3.53 (active)
COC(=O)Cn1c(=O)c2ccccc2n(CC(=O)OC)c1=O	-1.31 (inactive)
O=C1Nc2ccccc2C1=Nc1cccc(Cl)c1	inactive
O=C(O)/C=C/C(=O)NC1CCCCC1	3.98 (active)
N#CC1=C(N)C(C#N)(C#N)C2=CCCC2C12CCCCC2 (centres undefined)	2.06 (inactive)
O=c1cc(-c2cccc(O)c2)oc2cc(O)ccc12	-1.53 (inactive)
O=C(Cc1cccs1)NCCN1CCOCC1	-1.05 (inactive)
Oc1ccc2ccccc2c1C=NCCCCCCN=Cc1c(O)ccc2ccccc12	inactive
CN1CCN(S(=O)(=O)c2ccc(Br)cc2)CC1	3.8 (active)
Oc1ccc(Br)cc1C=Nc1cc(Cl)ccc1Cl	inactive
O=S(=O)(Nc1ccc(Br)cc1)c1ccccc1	2.66 (active)
Cc1ccc(N=Nc2ccccc2)c(N)n1	3.19 (active)
NC(=O)c1c(NC(=O)C2COc3ccccc3O2)sc2c1CCCC2 (centres undefined)	-1.9 (inactive)
CSc1nc(SCC(=O)c2ccc3c(c2)OCO3)nc(N)c1C#N	1.54 (inactive)
c1ccc(-n2nnnc2SCSc2nnnn2-c2ccccc2)cc1	3.7 (active)
Cn1c(=O)oc2ccc(S(=O)(=O)Nc3ccc4c(c3)CCN4S(C)(=O)=O)cc21	-1.03 (inactive)
C=CCOC1OC(COC(C)=O)C(OC(C)=O)C(OC(C)=O)C1OC(C)=O (centres undefined)	3.1 (active)
Cc1ccc(C2C(C#N)=C(N)OC3=C2C(=O)CC(C)(C)C3)s1 (centres undefined)	-4.43 (inactive)
OCCN=Cc1c(O)ccc2ccccc12	inactive
CC(=O)N1CCCc2cc(S(=O)(=O)NC(C)(C)C)ccc21	-1.21 (inactive)
COc1ccc(OC)c(N=Cc2cc(Br)ccc2O)c1	active
NNC(=O)Cn1c2ccccc2c(=O)c2ccccc21	1.47 (inactive)

Structure (SMILES)	fold change
O=C1NC(=S)N/C1=C\c1cc(Br)cc(Br)c1O	-1.6 (inactive)
OCc1ccccc1O[C@@H]1O[C@H](CO)[C@@H](O)[C@H](O)[C@H]1O	1.37 (inactive)
CC1Oc2ccc(S(=O)(=O)NCCCn3ccnc3)cc2NC1=O (centres undefined)	1.47 (inactive)
O=[N+]([O-])c1ccc(O)c(N=Cc2cc(Br)cc([N+](=O)[O-])c2O)c1	inactive
O=C(COc1cccc2ccccc12)N1CCc2ccccc21	-1.51 (inactive)
COC(=O)Cn1cnc([N+](=O)[O-])n1	-1.14 (inactive)
O=S(=O)(Nc1cccc(F)c1)c1ccc(F)cc1	-1.33 (inactive)
Nc1ncnc2nc(SCCOc3ccccc3F)[nH]c12	-1.17 (inactive)
S=c1[nH]ccn1-c1ccccc1	1.02 (inactive)
S=c1nc(-c2ccccc2Cl)[nH][nH]1	-1.2 (inactive)
CN(Cc1cccs1)C(=S)SCCO	1.27 (inactive)
COc1ccc(NS(=O)(=O)c2ccc(N=Cc3cc(Br)cc(Br)c3O)cc2)nn1	inactive
O=C(NCCN1CCOCC1)C(=O)NCCN1CCOCC1	1.02 (inactive)
COC(=O)C1=C(CSCc2ccco2)NC(=O)NC1c1ccc(C)cc1C (centres undefined)	-1.35 (inactive)
O=S(=O)(NC1CCCCCC1)c1ccc(Cl)cc1	1.1 (inactive)
N#C/C(=C/c1ccncc1)C(N)=S	-1.8 (inactive)
NC(CCCC(N)C(=O)O)C(=O)O (centres undefined)	-1.27 (inactive)
O=c1[nH]nc(CSCc2ccc3nsnc3c2)[nH]1	active
CC1(C)CC(NS(=O)(=O)c2ccccc2)CC(C)(C)N1	-1.13 (inactive)
Fc1ccc(-c2cnc3ccccc3n2)cc1	-2.09 (inactive)
CC(=O)Nc1sc2c(c1C(=O)O)CCCC2	2.88 (active)

— PubChem BioAssay AID1259312 (Keith Lab, Institute of Cancer Science, University of …, 2017)
